# In all, about 350,000 compounds went through this assay and about 31,000 (8.9%) were called active. A call without a number means that no potency is given here. Another 15% or so got no clear call; they are omitted. Calls follow the shape of the dose curve; as a rule, active = well fitted inhibition curve with a large enough effect; inconclusive = small, poorly fitted or top-dose-only effect; inactive = no such curve, though single readings can be large or run the other way. For the sample, actives were picked, then their nearest neighbours and some compounds at random.
# Molecular target: Histone-lysine N-methyltransferase EHMT2 (Homo sapiens) (UniProt Q96KQ7)
# Assay: qHTS Assay for Inhibitors of Histone Lysine Methyltransferase G9a; also: nearly all actives have a fitted effect of over 75% in size
# Settings: G9a H3K9 monomethylation, AlphaScreen, 2 h; series mostly up to 59 µM
# In short: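 Enzyme 20 nM + cpd, 15 min RT; add b-H3K9 pep 500 nM / SAM 20 uM; 2 h RT; anti-H3K9me1 Ab 0.5 ug/mL + SA donor / anti-rabbit acceptor beads 20 ug/mL each, 10 min; AlphaScreen read.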
# Potency is read from the fitted curve at half-maximal effect.
# Chain of Histone-lysine N-methyltransferase EHMT2 (Homo sapiens) (Q96KQ7 913-1193 limits assumed): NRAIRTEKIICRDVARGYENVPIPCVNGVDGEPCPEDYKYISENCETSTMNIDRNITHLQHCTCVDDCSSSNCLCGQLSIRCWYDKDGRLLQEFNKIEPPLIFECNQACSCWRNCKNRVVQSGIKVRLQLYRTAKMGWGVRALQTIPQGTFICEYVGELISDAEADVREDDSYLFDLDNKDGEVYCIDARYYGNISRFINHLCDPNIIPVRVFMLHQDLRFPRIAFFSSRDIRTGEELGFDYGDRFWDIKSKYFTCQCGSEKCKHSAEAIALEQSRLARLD
SMILES,Potency,"activity, negative = inhibition"
Cc1cccc(CS(=O)(=O)c2ncc(Cl)c(C(=O)Nc3ccc(F)cc3)n2)c1,28.2 µM (active),
CCCN(CCC)C(=O)C(Cc1ccccc1)NS(=O)(=O)c1ccc2c(c1)c(=O)n(C)c(=O)n2C (centres undefined),inactive,
CCOC(=O)CC1(NC(=O)c2cc(COc3cncc(Cl)c3)on2)CCCCC1,,0.787% [at 102 µM] (inactive)
Cc1nc(CN(C)C(=O)CC2C(=O)NCCN2Cc2ccc(F)cc2)cs1 (centres undefined),44.7 µM (active),
CCCn1c(NCc2ccccc2F)nc2ccccc21,inactive,
CCn1cc(CN2CCN(CC(C)(C)C)C(CCO)C2)c2ccccc21 (centres undefined),50.1 µM (active),
COc1ccccc1NC(=O)c1oc2ccccc2c1NC(=O)C(C)C,inactive,
COc1ccc(COC(=O)c2ccc(Cl)c(S(=O)(=O)N3CCOCC3)c2)cc1F,inactive,
O=C(Nc1ccc(S(=O)(=O)NCC2CCCO2)cc1)c1ccc(F)cc1 (centres undefined),inactive,
Cc1ccc(C)c(N2CCN(C(=O)CCCCCn3c(=S)[nH]c4ccc(N5CCOCC5)cc4c3=O)CC2)c1,inactive,
CCCN(CCC)S(=O)(=O)c1ccc(C(=O)Nc2sc3c(c2C(=O)OC)CCN(CC)C3)cc1,inactive,
COc1ccc(-c2cc(C(=O)N(C)CC(=O)Nc3ccccc3Cl)c3ccccc3n2)cc1OC,inactive,
C=CCn1c(SCc2csc(C)n2)nc2scc(-c3ccc(C)o3)c2c1=O,10 µM (active),
Cc1nc2ccccc2c(=O)n1-c1ccc(F)c(NC(=O)c2cccs2)c1,,-27.2% [at 102 µM] (inactive)
COc1ccc(Cl)cc1NC(=O)CNc1ccccc1F,79.4 µM (active),
C=CCn1c(-c2ccccc2OCC)n[nH]c1=S,7.08 µM (active),
CC1CCN(c2ccc(-c3ccc(NC(=O)c4ccco4)cc3)nn2)CC1,inactive,
CC(CN1CCOCC1)OC(=O)c1ccc(C(C)(C)C)cc1 (centres undefined),,6.26% [at 0.501 µM] (inactive)
O=C(COc1ccc(Cl)cc1)NCCS(=O)(=O)N1CCN(c2ccc(F)cc2)CC1,,-10.7% [at 102 µM] (inactive)
CCCc1cc(=O)[nH]c(SCC(=O)Nc2sc3c(c2C#N)CCCC3)n1,inactive,
CCOc1ccccc1C(=O)NCc1ccco1,44.7 µM (active),
O=C(CCCCn1c(=O)c2ccccc2n(CC(=O)Nc2cccc(C(F)(F)F)c2)c1=O)NCc1ccc2c(c1)OCO2,inactive,
Cc1cccc(N2C(=O)c3ccc(C(=O)Nc4cccc(C(=O)O)c4)cc3C2=O)c1,inactive,
CC(C)OC(=O)c1ccc(COc2ccc3ccc(=O)oc3c2)o1,,14.1% [at 102 µM] (inactive)

SMILES,Potency,"activity, negative = inhibition"
Cc1ccccc1C(=O)NC(=S)Nc1ccc(N2CCN(C(=O)c3ccccc3)CC2)cc1,inactive,
CCOc1cc(/C=N/NC(=O)CN2CCCCC2)ccc1O,,21.9% [at 102 µM] (inactive)
COC(=O)c1cccc(C(=O)N2CCC(CCC(=O)NCc3ccc(F)cc3)CC2)c1,,-0.66% [at 102 µM] (inactive)
COc1ccc(NC(=O)C2CCCN(S(=O)(=O)c3cccc4nonc34)C2)cc1Cl (centres undefined),inactive,
CCCc1ccc(OCCNC(=O)c2ccco2)cc1,inactive,
N/C(=N\OC(=O)/C=C/c1ccccc1)c1ccc(Br)cc1,,23.4% [at 102 µM] (inactive)
N#Cc1c(-c2cccs2)nc(SCC(=O)c2ccc(Br)cc2)[nH]c1=O,39.8 µM (active),
COc1ccccc1CNc1nc2ccc(Cl)cc2n2cnnc12,inactive,
COc1ccc2nc(N3CCN(C(=O)c4ccc([N+](=O)[O-])o4)CC3)sc2c1,inactive,
COC(=O)c1cccc(NC(=O)CN2CCC(NC(=O)c3cc(OC)c(OC)c(OC)c3)CC2)c1,inactive,
COc1ccc(OCC(O)CNC(=O)Nc2ccc(Cl)cc2)cc1 (centres undefined),inactive,
Cc1ccc(-c2nc(C)sc2CC(=O)O)cc1,inactive,
CC1CCN(C(=O)C2CCN(S(=O)(=O)N3CCC4(CC3)OCCO4)CC2)CC1,,-9.21% [at 102 µM] (inactive)
CCOC(=O)c1cc(C(=O)Nc2ccc(S(=O)(=O)Nc3ccc(OC)cc3)cc2)nn1C,,2.94% [at 102 µM] (inactive)
Fc1ccc(Nc2nnns2)cc1,10 µM (active),
Cc1c(C=O)c2ccccc2n1CCOc1ccccc1,,45.3% [at 102 µM] (inactive)
Cc1nnc(C)n1-c1ccc(C(=O)Nc2cccc(Br)c2)cc1,inactive,
CCOc1ccccc1/C=N/NC(=O)CNC(=O)COc1ccccc1,inactive,
COc1ccc(S(=O)(=O)N2CCN(CC(=O)N3c4ccccc4CC3C)CC2)cc1OC (centres undefined),56.2 µM (active),
COC(CCN(C)C)(c1ccccc1)c1ccccc1,inactive,
COc1ccc(-c2cc(-c3nc(-c4cc(OC)c(OC)c(OC)c4)no3)[nH]n2)c(OC)c1,inactive,
CN(C)c1nc(NN)nc(Nc2ccc(F)cc2)n1,inactive,
Cc1cnc(NC(=O)c2ccc(Cl)nc2)s1,inactive,
Cc1ccc(N(Cc2cc3ccccc3[nH]c2=O)C(=O)c2cccs2)cc1,inactive,

SMILES,Potency,"activity, negative = inhibition"
COc1cc(NC(=O)c2cc(C3CC3)nc3c2c(C)nn3-c2ccccc2)cc(OC)c1,inactive,
Cc1cc(O)ccc1-c1cnc2ccccc2n1,14.1 µM (active),
CCCN(CCC)CCNC(=O)Cn1cnc2sc(C)c(S(=O)(=O)N3CCC(C)CC3)c2c1=O,inactive,
CC(=O)Nc1cc(C(=O)O)ccc1S(=O)(=O)c1ccc(Cl)cc1,50.1 µM (active),
O=C(c1ccncc1)N1CCN(S(=O)(=O)c2cc(C(F)(F)F)cc(C(F)(F)F)c2)CC1,inactive,
CCC(CC)COC(=O)C1=C(C)NC(=O)NC1c1ccc([N+](=O)[O-])cc1 (centres undefined),inactive,
CN(C)c1cccc(C(=O)Nc2nc3ccc(S(=O)(=O)NC(C)(C)C)cc3s2)c1,inactive,
CCCCNc1ccc(-c2nc(-c3ccncc3)no2)cc1[N+](=O)[O-],inactive,
CCOc1cccc(-c2nn3c(-c4ccccn4)nnc3s2)c1,inactive,
N#CCC(=O)NC(=O)NCC1CC1,39.8 µM (active),
Cc1ccc(S(=O)(=O)N2CCN(CC(=O)N/N=C/c3cc([N+](=O)[O-])ccc3Cl)CC2)cc1,inactive,
O=C(c1ccccc1F)N1CCC(c2nc3c(nnn3Cc3cccc(F)c3)c(=O)[nH]2)CC1,1 µM (active),
O=C(CN1CCN(c2ccccn2)CC1)NC1CCCCC1,inactive,
CCN(C(=O)COc1ccc(C(=O)c2ccccc2)cc1)c1ccccc1,inactive,
CC(Oc1ccc(F)cc1)C(=O)Nc1ccccc1C(=O)NC1CC1 (centres undefined),inactive,
Cc1cccc(OCC(=O)N(Cc2ccc(C(C)C)cc2)Cc2ccco2)c1C,inactive,
CCN1CCC(N(Cc2ccc(F)cc2)C(=O)Nc2cc(C)ccc2C)CC1,inactive,
Nc1ncnc2c1c(I)cn2[C@@H]1C[C@H](N)[C@@H](O)[C@H]1O,6.7 µM (active),
CCOC(=O)Cn1c(=O)n(Cc2ccc(OC)cc2)c(=O)c2cccnc21,inactive,
Oc1ccccc1CN1CCN(C(c2ccccc2)c2ccccc2)CC1,28.2 µM (active),
CCOC(=O)CN1C(=O)C(O)(CC(=O)c2ccccn2)c2ccccc21 (centres undefined),inactive,
COc1ccc(S(=O)(=O)N2CCCCC2)cc1NC(=O)COc1ccccc1,,-9.48% [at 2.33 µM] (inactive)
N=c1c2c3c(sc2ncn1N)CCCC3,,-1.8% [at 102 µM] (inactive)
CCOC(=O)c1ccc(NC(=O)c2nc(SCc3ccc(F)cc3)ncc2Cl)cc1,inactive,

SMILES,Potency,"activity, negative = inhibition"
CCCn1nc(NC(=O)C(C)C)c2cc3cc(OC)ccc3nc21,,7.96% [at 102 µM] (inactive)
O=C(Cc1ccc(F)cc1)N/N=C/c1ccc2c(c1)OCO2,inactive,
COc1ccc(NC(=O)ON=C2c3ccccc3-c3ccccc32)cc1,25.1 µM (active),
Cc1ccccc1NC(=O)CN1C(=O)C(C)(C)c2ccccc21,inactive,
COc1ccccc1C(=O)NCCn1cc(SCc2ccccc2Cl)c2ccccc21,inactive,
O=C(Nc1cccnc1)c1cc(Cl)ccc1Cl,,5.34% [at 102 µM] (inactive)
O=C(Nc1cccc(C(F)(F)F)c1)c1cc(Br)cc(Br)c1O,,-37% [at 12.7 µM] (inactive)
CCOC(=O)c1c(NC(=O)COc2cc(C)ccc2C(C)C)sc(C)c1C,1.78 µM (active),
CCOc1ccc(CCNC(=O)CSc2cc(=O)n(C)c3ccc(Cl)cc23)cc1OCC,inactive,
N#CC1=C(N)Oc2n[nH]c(CSc3ccccc3)c2C12C(=O)Nc1ccccc12 (centres undefined),inactive,
C/C(CC(=O)NCc1ccc(Cl)cc1)=N\NC(=O)COc1ccc(C)cc1Br,inactive,
COc1cccc(CNC(=O)c2ccc3c(c2)N(Cc2ccc(C(F)(F)F)cc2)C(=O)c2ccccc2S3)c1OC,inactive,
CCCOc1ccc(C(=O)NCCc2ccccc2)cc1,inactive,
CCOc1ccc(C2CC(=O)c3c([nH]c(C(=O)OCc4ccccc4)c3C)C2)cc1 (centres undefined),inactive,
O=C(CCC1CCCC1)N=C1SC2CS(=O)(=O)CC2N1Cc1ccccc1 (centres undefined),,4.22% [at 102 µM] (inactive)
Cc1ccc(S(=O)(=O)c2cn(Cc3ccccc3)c3cc(N4CCCC4)c(F)cc3c2=O)c(C)c1,inactive,
CC(C)(C)C1CCc2c(sc(NC(=O)c3ccccc3F)c2C(=O)N2CCCCC2)C1 (centres undefined),inactive,
C=CCNC(=S)/N=c1/ccccn1Cc1ccccc1,31.6 µM (active),
CCOC(=O)/C=c1\s/c(=C\c2ccccc2OC)c(=O)n1CC(=O)N1CCOCC1,inactive,
COc1ccc(CNC(=O)c2cc3c(-c4ccccc4F)nn(C)c3s2)c(OC)c1,inactive,
O=C(NC(=S)Nc1ccccc1N1CCCCC1)c1ccc(F)cc1,inactive,
O=C(c1cccc(Br)c1)N1CCN(Cc2cc(=O)n3nc(-c4ccccc4)sc3n2)CC1,inactive,
